# Assay results taken from ChEMBL document CHEMBL3433997, “St. Jude Leishmania screening dataset” (2016).
# Tests used:
# Type in all cases: functional
# [1] = biological target: Solute carrier family 2, facilitated glucose transporter member 1 (Homo sapiens) (UniProt P11166); experiment: ST_JUDE_LEISH: Cytotoxicity at 2uM final concentration against transgenic Leishmania Mexicana promastigotes LmGLUT1 that are glucose transport deficient and complemented with the human glucose transporter GLUT1. Activity is measured by DNA content using SYBR green in vitro
# Sequence of Solute carrier family 2, facilitated glucose transporter member 1 (Homo sapiens) (P11166 whole entry): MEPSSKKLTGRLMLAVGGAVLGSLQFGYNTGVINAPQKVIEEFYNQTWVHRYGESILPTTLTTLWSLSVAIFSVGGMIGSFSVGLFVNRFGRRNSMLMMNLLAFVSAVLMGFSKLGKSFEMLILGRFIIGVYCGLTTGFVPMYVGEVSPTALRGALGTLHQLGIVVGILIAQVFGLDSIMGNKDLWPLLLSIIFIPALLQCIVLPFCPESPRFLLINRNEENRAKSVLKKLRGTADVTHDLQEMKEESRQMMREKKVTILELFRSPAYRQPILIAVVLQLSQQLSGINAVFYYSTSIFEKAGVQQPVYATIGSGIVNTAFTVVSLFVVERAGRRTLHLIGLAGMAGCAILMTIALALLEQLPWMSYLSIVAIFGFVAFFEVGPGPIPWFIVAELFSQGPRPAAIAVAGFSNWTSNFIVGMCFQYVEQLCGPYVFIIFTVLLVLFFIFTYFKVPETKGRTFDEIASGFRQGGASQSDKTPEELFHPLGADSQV
# [2] = biological target: Hexose transporter 1 (Plasmodium falciparum) (UniProt O97467); experiment: ST_JUDE_LEISH: Cytotoxicity at 2uM final concentration against transgenic Leishmania Mexicana promastigotes LmPfHT that are glucose transport deficient and complemented with the Plasmodium falciparum hexose transporter. Activity is measured by DNA content using SYBR green in vitro
# [3] = biological target: Glucose transporter (Leishmania mexicana) (UniProt O61059); experiment: ST_JUDE_LEISH: Cytotoxicity at 2uM final concentration against transgenic Leishmania Mexicana promastigotes LmGT2 that are glucose transport deficient and complemented with the L. Mexicana glucose transporter 2. Activity is measured by DNA content using SYBR green in vitro
SMILES,inhibition [1] [%],inhibition [2] [%],inhibition [3] [%]
N#Cc1c(N)n(CCc2ccc(F)cc2)c2nc3ccccc3nc12,1.05,1.58,-0.08
CC(Nc1ccc2c(c1)OCCO2)C(=O)Nc1cc(C(F)(F)F)ccc1N1CCOCC1 (centres undefined),7.38,8.1,6.63
OC(CNc1ccnc(Nc2cccc(OCCCN3CCOCC3)c2)n1)c1ccccc1 (centres undefined),0.76,0.43,-0.96
O=C(Nc1ccc(Cn2nc(Cl)c(N3CCNCC3)cc2=O)cc1)Nc1ccc(-c2ccccc2)cc1,14,9.91,11.4
CCNC[C@@H](O)[C@H](Cc1ccccc1)NC(=O)c1cc2c3c(c1)c(CC)cn3CCS(=O)(=O)N2C,0.67,0.11,-0.02
CCn1ncc2c(N3CCCC3=O)cc(C(=O)N[C@@H](Cc3ccccc3)[C@H](O)CNC(C)(C)c3cccc(OC)c3)cc21,2.35,-0.95,0.04
O=C(/C=C/c1ccc(Cl)c(Cl)c1)N1CCCC(CCCN2CCC(c3c[nH]c4ccccc34)CC2)C1 (centres undefined),4.23,3.51,-0.35
Cc1nc(O)c2c(ccc3ccc(CNc4ccc(C(=O)N[C@@H](CCC(=O)O)C(=O)O)c(F)c4)cc32)n1,-0.83,0.87,-0.16
